Measurements from the supplement of paper PMC10849652.
The full data set covers some 7,900 targets. This sample favours those with a hit. About 0.6% of all pairs of compound and target were hits. Unmarked numbers belong to inactive results.

How the values were obtained:
Test in all cases: log2 fold change, soluble protein after heating vs DMSO (PISA); higher = thermal stabilisation; K562 cells, 10 uM, 30 min; active = over 0.2 and 3.5 SD of the protein, either way, in both replicates (recomputed)
[1] = compound: NC(=O)Nc1cc(-c2cccc(F)c2)sc1C(=O)N[C@H]1CCCNC1
How it was run: (§1)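 Soluble protein was quantified by TMTpro 16plex LC-MS/MS after channel sums were equalised. It was obtained as the supernatant after 21,000xg for 90 min from pooled aliquots of K562 cells (2×10^6 cells/mL, 10 μM compound, 30 min) heated for 3 min across 48°C-58°C and extracted in PBS with 0.5% NP-40 at 4°C. Thermal stability values are relative to control samples and come from duplicates. They are given as log2 fold changes.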

[2] = compound: NC(=O)c1cnc(N[C@@H]2CCCC[C@@H]2N)nc1Nc1cccc(-n2nccn2)c1
How it was run: as §1

[3] = compound: NC1(c2ccc(-c3nc4ccn5c(=O)[nH]nc5c4cc3-c3ccccc3)cc2)CCC1
How it was run: as §1

[4] = compound: NCC(=O)Nc1ccc(-n2nc(C(F)(F)F)cc2-c2ccc3c(ccc4ccccc43)c2)cc1
How it was run: as §1

entinostat = compound: Nc1ccccc1NC(=O)c1ccc(CNC(=O)OCc2cccnc2)cc1 [entinostat]
How it was run: as §1

vorinostat = compound: O=C(CCCCCCC(=O)Nc1ccccc1)NO [vorinostat]
How it was run: as §1

citarinostat = compound: O=C(CCCCCCNC(=O)c1cnc(N(c2ccccc2)c2ccccc2Cl)nc1)NO [citarinostat]
How it was run: as §1

silmitasertib = compound: O=C(O)c1ccc2c(c1)nc(Nc1cccc(Cl)c1)c1ccncc12 [silmitasertib]
How it was run: as §1

[5] = compound: O=C1NC(=O)C(c2cnc3ccccn23)=C1c1cn2c3c(cc(F)cc13)CN(C(=O)N1CCCCC1)CC2
How it was run: as §1

[6] = compound: c1cc(OCCN2CCCCC2)cc(-c2n[nH]c3ccc(-c4nnc[nH]4)cc23)c1
How it was run: as §1

Chain of UniProt O96011 (O96011 whole entry, looked up, change not shown): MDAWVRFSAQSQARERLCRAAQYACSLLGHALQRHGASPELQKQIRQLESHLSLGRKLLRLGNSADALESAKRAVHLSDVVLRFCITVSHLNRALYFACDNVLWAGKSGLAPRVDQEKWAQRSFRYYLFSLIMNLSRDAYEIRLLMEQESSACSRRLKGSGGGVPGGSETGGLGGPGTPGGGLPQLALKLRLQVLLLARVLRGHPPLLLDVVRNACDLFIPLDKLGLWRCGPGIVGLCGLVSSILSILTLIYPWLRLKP
Chain of UniProt Q9H300 (Q9H300 whole entry, looked up): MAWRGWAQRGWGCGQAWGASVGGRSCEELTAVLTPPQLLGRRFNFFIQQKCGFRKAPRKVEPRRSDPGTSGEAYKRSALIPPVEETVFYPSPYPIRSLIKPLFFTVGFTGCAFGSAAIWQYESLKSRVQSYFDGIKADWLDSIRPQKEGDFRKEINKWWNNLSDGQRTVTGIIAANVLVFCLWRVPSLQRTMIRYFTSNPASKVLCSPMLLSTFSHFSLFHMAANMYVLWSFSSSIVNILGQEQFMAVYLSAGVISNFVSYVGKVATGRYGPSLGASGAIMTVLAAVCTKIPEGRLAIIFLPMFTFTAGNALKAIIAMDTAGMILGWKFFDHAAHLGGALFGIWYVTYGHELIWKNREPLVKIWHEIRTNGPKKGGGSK
Chain of UniProt Q14181 (Q14181 whole entry, looked up): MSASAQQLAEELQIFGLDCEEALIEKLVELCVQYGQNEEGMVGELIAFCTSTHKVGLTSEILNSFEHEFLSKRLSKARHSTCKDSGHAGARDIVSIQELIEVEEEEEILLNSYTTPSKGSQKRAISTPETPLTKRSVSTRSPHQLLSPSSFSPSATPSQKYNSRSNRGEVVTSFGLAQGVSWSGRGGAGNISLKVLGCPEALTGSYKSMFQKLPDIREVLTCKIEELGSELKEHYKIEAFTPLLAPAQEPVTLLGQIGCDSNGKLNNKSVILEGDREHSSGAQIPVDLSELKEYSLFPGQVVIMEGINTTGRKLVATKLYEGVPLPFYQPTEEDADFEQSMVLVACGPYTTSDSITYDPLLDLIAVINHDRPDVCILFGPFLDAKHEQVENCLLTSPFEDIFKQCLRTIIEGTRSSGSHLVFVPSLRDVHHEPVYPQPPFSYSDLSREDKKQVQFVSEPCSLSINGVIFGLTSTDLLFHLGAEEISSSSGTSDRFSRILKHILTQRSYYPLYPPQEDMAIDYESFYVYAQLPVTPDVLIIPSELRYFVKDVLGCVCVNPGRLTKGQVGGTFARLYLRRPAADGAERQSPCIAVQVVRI
Chain of UniProt Q8WUK0 (Q8WUK0 whole entry, looked up): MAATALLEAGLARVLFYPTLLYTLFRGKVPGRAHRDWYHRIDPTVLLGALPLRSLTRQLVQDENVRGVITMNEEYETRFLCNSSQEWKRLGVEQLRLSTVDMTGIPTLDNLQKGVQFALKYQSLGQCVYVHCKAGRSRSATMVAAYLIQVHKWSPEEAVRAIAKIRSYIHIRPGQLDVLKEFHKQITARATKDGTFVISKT
Chain of UniProt P10644 (P10644 whole entry, looked up): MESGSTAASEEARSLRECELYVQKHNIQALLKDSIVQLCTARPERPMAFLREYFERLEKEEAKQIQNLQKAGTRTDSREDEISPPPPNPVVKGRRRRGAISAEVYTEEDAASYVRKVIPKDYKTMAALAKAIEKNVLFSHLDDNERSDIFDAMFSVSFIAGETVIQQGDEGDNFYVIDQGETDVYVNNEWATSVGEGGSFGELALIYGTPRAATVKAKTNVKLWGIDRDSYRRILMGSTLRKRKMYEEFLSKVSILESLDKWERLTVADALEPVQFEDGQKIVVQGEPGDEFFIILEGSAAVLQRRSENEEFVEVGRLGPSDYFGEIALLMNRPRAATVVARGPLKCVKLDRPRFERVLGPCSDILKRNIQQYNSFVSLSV
Chain of UniProt Q8WUM4 (Q8WUM4 whole entry, looked up): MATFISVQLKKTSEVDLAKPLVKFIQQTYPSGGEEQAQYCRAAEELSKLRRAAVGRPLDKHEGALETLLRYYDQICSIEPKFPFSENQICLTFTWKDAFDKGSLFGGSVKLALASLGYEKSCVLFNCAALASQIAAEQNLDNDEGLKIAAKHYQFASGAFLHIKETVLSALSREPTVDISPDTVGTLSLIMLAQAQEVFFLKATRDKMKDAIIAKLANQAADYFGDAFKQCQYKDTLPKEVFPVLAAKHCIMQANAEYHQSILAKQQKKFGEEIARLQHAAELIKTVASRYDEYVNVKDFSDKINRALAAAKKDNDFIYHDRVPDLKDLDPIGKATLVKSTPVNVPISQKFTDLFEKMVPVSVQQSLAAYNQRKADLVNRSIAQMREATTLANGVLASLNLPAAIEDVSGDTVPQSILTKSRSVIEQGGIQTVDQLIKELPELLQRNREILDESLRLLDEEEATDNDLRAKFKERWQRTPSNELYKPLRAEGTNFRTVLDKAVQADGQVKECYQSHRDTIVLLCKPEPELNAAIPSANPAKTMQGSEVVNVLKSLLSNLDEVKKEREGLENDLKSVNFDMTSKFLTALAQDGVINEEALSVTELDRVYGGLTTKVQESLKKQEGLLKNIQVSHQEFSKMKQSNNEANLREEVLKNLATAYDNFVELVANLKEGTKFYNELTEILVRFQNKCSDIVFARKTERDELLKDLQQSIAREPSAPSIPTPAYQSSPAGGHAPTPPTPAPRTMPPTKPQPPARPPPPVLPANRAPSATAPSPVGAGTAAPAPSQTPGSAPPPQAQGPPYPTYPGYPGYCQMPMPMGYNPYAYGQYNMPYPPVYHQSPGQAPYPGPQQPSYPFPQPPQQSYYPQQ
Chain of UniProt O00628 (O00628 whole entry, looked up): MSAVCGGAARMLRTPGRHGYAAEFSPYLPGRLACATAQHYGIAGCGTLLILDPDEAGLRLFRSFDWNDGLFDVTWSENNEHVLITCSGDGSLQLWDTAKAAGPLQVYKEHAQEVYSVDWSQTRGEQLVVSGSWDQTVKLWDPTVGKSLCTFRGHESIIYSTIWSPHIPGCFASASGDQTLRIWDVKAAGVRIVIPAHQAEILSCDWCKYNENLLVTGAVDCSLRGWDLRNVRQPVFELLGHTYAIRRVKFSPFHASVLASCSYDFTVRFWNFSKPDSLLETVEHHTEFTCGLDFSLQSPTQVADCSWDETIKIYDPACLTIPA
Chain of UniProt P14618 (P14618 whole entry, looked up): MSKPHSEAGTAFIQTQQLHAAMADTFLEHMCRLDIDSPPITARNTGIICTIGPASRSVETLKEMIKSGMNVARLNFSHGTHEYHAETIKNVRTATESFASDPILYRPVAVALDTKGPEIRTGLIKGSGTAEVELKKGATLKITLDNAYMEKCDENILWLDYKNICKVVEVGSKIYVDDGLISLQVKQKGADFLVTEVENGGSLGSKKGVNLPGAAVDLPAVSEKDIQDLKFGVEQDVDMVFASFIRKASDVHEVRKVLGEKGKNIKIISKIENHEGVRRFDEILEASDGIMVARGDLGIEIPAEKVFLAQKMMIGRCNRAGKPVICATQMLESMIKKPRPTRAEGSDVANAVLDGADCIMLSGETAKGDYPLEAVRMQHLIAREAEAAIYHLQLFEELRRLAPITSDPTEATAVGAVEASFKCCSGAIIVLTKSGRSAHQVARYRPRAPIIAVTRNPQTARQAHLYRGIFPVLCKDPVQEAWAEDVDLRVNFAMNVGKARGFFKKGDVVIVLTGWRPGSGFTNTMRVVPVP
Chain of UniProt Q01970 (Q01970 whole entry, looked up): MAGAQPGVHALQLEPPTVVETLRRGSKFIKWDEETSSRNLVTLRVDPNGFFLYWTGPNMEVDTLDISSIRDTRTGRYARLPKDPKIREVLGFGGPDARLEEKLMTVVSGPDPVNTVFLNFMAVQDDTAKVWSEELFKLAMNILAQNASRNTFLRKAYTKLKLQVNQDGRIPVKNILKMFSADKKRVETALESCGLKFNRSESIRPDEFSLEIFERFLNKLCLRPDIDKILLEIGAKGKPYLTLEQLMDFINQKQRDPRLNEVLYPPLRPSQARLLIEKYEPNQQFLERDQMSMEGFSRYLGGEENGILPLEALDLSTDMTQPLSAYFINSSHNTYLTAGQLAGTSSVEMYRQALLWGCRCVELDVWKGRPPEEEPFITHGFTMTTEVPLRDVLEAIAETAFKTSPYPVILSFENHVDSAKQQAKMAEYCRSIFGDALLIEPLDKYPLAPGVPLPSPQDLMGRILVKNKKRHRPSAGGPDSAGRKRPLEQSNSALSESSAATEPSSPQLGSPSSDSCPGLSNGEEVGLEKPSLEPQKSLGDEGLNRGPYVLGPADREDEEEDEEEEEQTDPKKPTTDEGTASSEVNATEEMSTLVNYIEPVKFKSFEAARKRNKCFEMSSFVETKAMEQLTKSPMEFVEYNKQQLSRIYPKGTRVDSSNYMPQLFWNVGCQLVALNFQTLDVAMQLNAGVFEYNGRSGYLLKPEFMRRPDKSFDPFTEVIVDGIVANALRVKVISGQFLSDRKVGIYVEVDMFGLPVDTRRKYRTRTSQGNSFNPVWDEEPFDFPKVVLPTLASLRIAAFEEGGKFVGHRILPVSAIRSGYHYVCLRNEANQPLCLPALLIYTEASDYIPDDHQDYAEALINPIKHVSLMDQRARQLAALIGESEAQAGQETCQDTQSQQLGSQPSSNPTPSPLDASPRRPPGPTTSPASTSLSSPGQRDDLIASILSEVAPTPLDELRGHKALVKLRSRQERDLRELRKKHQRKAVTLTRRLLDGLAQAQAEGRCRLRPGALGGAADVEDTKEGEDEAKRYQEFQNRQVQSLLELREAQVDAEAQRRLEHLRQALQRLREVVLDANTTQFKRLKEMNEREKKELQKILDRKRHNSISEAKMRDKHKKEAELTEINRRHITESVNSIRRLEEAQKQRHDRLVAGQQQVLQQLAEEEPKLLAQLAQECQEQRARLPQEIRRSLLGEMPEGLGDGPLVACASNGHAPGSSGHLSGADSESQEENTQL
Chain of UniProt O75340 (O75340 whole entry, looked up): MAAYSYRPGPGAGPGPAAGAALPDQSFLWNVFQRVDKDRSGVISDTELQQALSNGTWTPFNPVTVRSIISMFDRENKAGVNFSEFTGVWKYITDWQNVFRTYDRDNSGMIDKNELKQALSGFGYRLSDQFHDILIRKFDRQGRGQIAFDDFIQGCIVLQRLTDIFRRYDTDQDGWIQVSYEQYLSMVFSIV

Row | Target | log2 fold change [1] | log2 fold change [2] | log2 fold change [3] | log2 fold change [4] | log2 fold change (entinostat) | log2 fold change (vorinostat) | log2 fold change (citarinostat) | log2 fold change (silmitasertib) | log2 fold change [5] | log2 fold change [6]
1 | PLBD1 (UniProt Q6P4A8) | 0.008 | -0.061 | -0.076 | -0.039 | 0.008 | -0.038 | -0.018 | 0.003 | -0.027 | 0.409
2 | PPP2R5C isoform 5 (UniProt Q13362) | 0.003 | 0.011 | -0.134 | -0.027 | 0.018 | -0.044 | 0.169 | -0.005 | -0.053 | -0.01
3 | PARN (UniProt O95453) | 0.012 | -0.042 | -0.1 | -0.087 | 0.015 | 0.03 | 0.056 | 0.028 | -0.069 | -0.082
4 | PRKAR1A (UniProt P10644) | -0.052 | 0.191 | 0.301 | -0.041 | -0.068 | -0.16 | 0 | 0.166 | 0.063 | -0.04
5 | PARP1 (UniProt P09874) | -0.128 | -0.064 | -0.102 | -0.09 | 0.142 | 0.042 | 0.091 | 0.039 | -0.173 | 0
6 | PNPLA2 (UniProt Q96AD5) | -0.075 | -0.01 | -0.05 | -0.004 | 0.078 | 0.192 | 0.087 | 0.065 | 0.012 | -0.138
7 | PHAX (UniProt Q9H814) | 0.008 | -0.084 | -0.003 | 0.013 | -0.022 | -0.006 | 0.041 | 0.092 | 0.046 | -0.029
8 | PEX7 (UniProt O00628) | -0.017 | -0.031 | -0.022 | -0.03 | -0.077 | 0.013 | 0.074 | -0.017 | -0.051 | 0.042
9 | PDLIM7 (UniProt Q9NR12) | 0.003 | 0.009 | 0.043 | -0.042 | 0.011 | 0.082 | 0.037 | -0.017 | 0.021 | -0.026
10 | PKM isoform 2 (UniProt P14618) | 0.123 | 0.175 | -0.063 | 0.116 | 0.05 | -0.195 | -0.075 | -0.052 | 0.043 | -0.093
11 | PDCD6 (UniProt O75340) | -0.066 | -0.08 | 0.117 | -0.106 | 0.081 | 0.028 | 0.064 | -0.022 | -0.096 | -0.024
12 | PTPMT1 (UniProt Q8WUK0) | -0.087 | -0.264 | -0.263 | -0.166 | 0.073 | 0.049 | 0.014 | 0.032 | -0.015 | -0.082
13 | PRKACB isoform 2 (UniProt P22694) | 0.078 | -0.11 | -0.173 | -0.02 | 0.001 | 0.04 | 0.015 | -0.002 | -0.119 | -0.065
14 | PLBD2 (UniProt Q8NHP8) | -0.002 | 0.049 | -0.091 | -0.004 | -0.008 | -0.073 | 0.003 | 0.017 | 0.001 | -0.006
15 | PDE12 (UniProt Q6L8Q7) | -0.036 | 0.07 | -0.069 | -0.008 | 0.017 | -0.003 | 0.044 | -0.014 | -0.089 | 0.047
16 | POLA2 (UniProt Q14181) | -0.102 | -0.115 | -0.129 | -0.133 | -0.014 | 0.072 | 0.054 | 0.058 | -0.054 | -0.026
17 | PIK3C3 (UniProt Q8NEB9) | 0.068 | 0.117 | -0.018 | -0.015 | -0.03 | -0.038 | -0.038 | 0.051 | 0.078 | -0.041
18 | PDCD6IP (UniProt Q8WUM4) | -0.055 | -0.1 | -0.186 | -0.103 | 0.149 | 0.186 | 0.113 | 0.094 | -0.009 | 0
19 | PRKACA (UniProt P17612) | 0.097 | 0.048 | -0.132 | -0.025 | -0.019 | 0.02 | 0.023 | -0.051 | 0.05 | -0.067
20 | PRPF3 (UniProt O43395) | 0.026 | -0.029 | -0.099 | -0.077 | 0.064 | 0.128 | 0.194 | -0.014 | -0.063 | 0
21 | PNPLA8 (UniProt Q9NP80) | -0.035 | 0.007 | -0.038 | -0.038 | -0.031 | 0.111 | 0.049 | -0.036 | -0.017 | -0.052
22 | PARL (UniProt Q9H300) | 0.025 | -0.06 | -0.07 | -0.09 | 0.023 | -0.07 | 0.054 | 0.032 | -0.082 | -0.017
23 | PRIM1 (UniProt P49642) | -0.008 | -0.016 | -0.093 | -0.056 | 0.041 | 0.065 | 0.063 | 0.089 | 0.023 | -0.037
24 | PEX11B (UniProt O96011) | 0.095 | 0.052 | -0.03 | 0.073 | 0.047 | 0.049 | 0.114 | -0.031 | 0.035 | 0.024
25 | PXK (UniProt Q7Z7A4) | -0.057 | -0.044 | -0.279 (active) | -0.073 | 0.014 | 0.018 | 0.021 | -0.002 | -0.043 | 0.008
26 | PLCB3 (UniProt Q01970) | -0.005 | -0.086 | -0.141 | -0.023 | 0.037 | -0.008 | -0.007 | 0.008 | 0.005 | 0.064
27 | PTDSS1 (UniProt P48651) | 0.043 | -0.045 | 0.022 | -0.007 | -0.058 | 0.199 | -0.051 | 0.091 | 0.184 | -0.06
